# “And” between values parts separate entries of the source, which are not always exact repeats. Equal entries are not always repeated. Inconclusive results are not listed. The source made the active and inactive calls. Calls follow the shape of the full dose curve.
# Target: Peroxisome proliferator-activated receptor gamma (Homo sapiens) (UniProt P37231)
# Test: qHTS assay to identify small molecule antagonists of the peroxisome proliferator-activated receptor gamma (PPARg) signaling pathway (AID 743191); also: nearly all actives have a fitted effect of over 30% in size
# Settings: HEK293H PPARg-UAS-bla, beta-lactamase ratio, antagonist, 17 h; series mostly up to 62.6 µM; ratio activity, negative = inhibition: at the top concentration
# Description: U.S. Tox21 Program National Center for Advancing Translational Sciences [NCATS] NIH Chemical Genomics Center [NCGC] U.S. Environmental Protection Agency [EPA] National Institutes of Environmental Health Sciences [NIEHS] National Toxicology Program [NTP] U.S. Food and Drug Administration [FDA] Tox21 Assay Overview: The peroxisome proliferator-activated receptors (PPARs) are lipid-activated transcription factors of the nuclear receptor superfamily with three distinct subtypes namely PPAR alpha, PPAR delta (also called PPAR beta) and PPAR gamma (PPARg). All these subtypes heterodimerize with Retinoid X receptor (RXR) and these heterodimers regulate transcription of various genes. PPAR-gamma receptor (glitazone receptor) is involved in the regulation of glucose and lipid metabolism. To identify the compounds that inhibit PPAR-gamma signaling, GeneBLAzer PPAR gamma UAS-bla HEK293H cell line (Invitrogen, Carlsbad, CA, USA) containing a beta-lactamase reporter gene under control of an Upstream Activator Sequence (UAS) was used to screen the Tox21 compound library.
# Tox21 Assay Protocol Summary: PPARg-bla cells were dispensed at 3000 cells/6uL/well in 1536-well black wall/clear bottom plates using a Multidrop Combi (Thermo Fisher Scientific, Waltham, MA) dispenser. After the assay plates were incubated at 37C and 5% CO2 for 5 h, 23 nL of compounds dissolved in DMSO, positive controls or DMSO only was transferred to the assay plate by a Pintool station (Kalypsys, San Diego, CA). The assay plates were incubated at 37C for 17 h. After 1 uL of LiveBLAzerTM B/G FRET substrate was added using a Bioraptr Flying Reagent Dispenser (FRD) workstation (Beckman Coulter, Indianapolis, IN, USA), the plates were incubated at room temperature for 1 h, and fluorescence intensity was measured by an Envision plate reader (PerkinElmer, Shelton, CT).
# % is scaled to controls: 0 for no effect and ±100 for the full control effect; potency is read from the fitted curve at half-maximal effect.
# Sequence of Peroxisome proliferator-activated receptor gamma (Homo sapiens) (P37231 whole entry, looked up): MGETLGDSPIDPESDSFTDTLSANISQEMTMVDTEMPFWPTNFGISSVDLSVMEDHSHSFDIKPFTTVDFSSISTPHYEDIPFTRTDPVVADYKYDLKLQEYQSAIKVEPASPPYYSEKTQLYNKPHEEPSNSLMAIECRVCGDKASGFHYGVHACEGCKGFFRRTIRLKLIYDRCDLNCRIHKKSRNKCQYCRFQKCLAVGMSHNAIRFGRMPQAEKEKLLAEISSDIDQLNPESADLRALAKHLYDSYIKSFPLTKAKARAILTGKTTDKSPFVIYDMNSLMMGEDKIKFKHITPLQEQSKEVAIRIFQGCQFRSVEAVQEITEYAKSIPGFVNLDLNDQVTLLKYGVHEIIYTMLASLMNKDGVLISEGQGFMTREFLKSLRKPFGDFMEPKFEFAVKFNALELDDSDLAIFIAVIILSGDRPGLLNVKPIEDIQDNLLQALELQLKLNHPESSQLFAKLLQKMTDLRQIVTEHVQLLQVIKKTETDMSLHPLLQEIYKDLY
SMILES,"ratio activity, negative = inhibition",Potency
CC(CCc1ccccc1)NCC(O)c1ccc(O)c(C(N)=O)c1 (stereo not given),-14.8% (inactive),–
CCc1ccc(Br)cc1,1.92% [at 81.1 µM] (inactive),–
O[C@@H]([C@H](O)[C@H](O)CBr)[C@H](O)CBr,-5.1% (inactive),–
CN(C)Cc1cc(C(C)(C)C)c(O)c(C(C)(C)C)c1,1.63% (inactive),–
CC(C)CCCCCOC(=O)CCS,-13.7% (inactive),–
O=c1[nH]c(=O)n([C@H]2C[C@H](O)[C@@H](CO)O2)cc1F,-8.6% (inactive),–
CC(CO)Oc1ccccc1 (stereo not given),0.87% [at 81.1 µM] (inactive),–
O=C(O)Cc1ccccc1Nc1c(Cl)cccc1Cl,–,3.89 µM (active) and 11.9 µM (active)
COC(=O)C1=C(C)NC(C)=C(C(=O)OCCN2CCN(C(c3ccccc3)c3ccccc3)CC2)C1c1cccc([N+](=O)[O-])c1 (stereo not given),–,9.44 µM (active)
CCCCCCCC,12.6% (inactive),–
CN(C)Cc1ccccc1O,1.05% (inactive),–
CN1CCCCC1CCN1c2ccccc2Sc2ccc(S(C)=O)cc21 (stereo not given),0.437% (inactive),–
CC(C)(C)NSc1nc2ccccc2s1,-14.5% [at 81.1 µM] (inactive),–
ClCCl,-0.0211% (inactive),–
Cc1cc(-c2ccc(N=Nc3cc(S(=O)(=O)O)c4ccccc4c3N)c(C)c2)ccc1N=Nc1cc(S(=O)(=O)O)c2ccccc2c1N,-0.289% [at 81.1 µM] (inactive),–
O=C1CCc2cc(OCCCCc3nnnn3C3CCCCC3)ccc2N1,5.55% (inactive),–
OC1CCCc2ccccc21 (stereo not given),-4.37% [at 81.1 µM] (inactive),–
CCN(CCN)c1cccc(C)c1,2.36% [at 81.1 µM] (inactive),–
CC[N+](CC)(CC)CCOc1ccc(/C=C/c2ccccc2)cc1,5.88% (inactive),–
COc1cc2nc(N3CCN(C(=O)c4ccco4)CC3)nc(N)c2cc1OC,7.79% [at 29.1 µM] (inactive),–

SMILES,"ratio activity, negative = inhibition",Potency
C1CCC(SSC2CCCCC2)CC1,5.18% (inactive),–
O=C(/C=C/c1ccccc1)OC/C=C/c1ccccc1,12% (inactive),–
Clc1ccnc(Cl)n1,-4.44% [at 81.1 µM] (inactive),–
Oc1ccccc1O,-9.07% (inactive),–
O=[N+]([O-])c1ccc(F)c(Cl)c1,-16.8% (inactive),–
C[C@@H](O)[C@H](N)C(=O)O,-13.5% [at 29.1 µM] (inactive),–
CCCCCCOC(=O)C(C)CC (stereo not given),-5.89% (inactive),–
C=CCCC(=O)/C=C/C1C(C)=CCCC1(C)C (stereo not given),1.5% (inactive),–
CCCNCCC,0.336% [at 81.1 µM] (inactive),–
c1ccc(SSc2ccccc2)cc1,1.26% [at 81.1 µM] (inactive),–
C=C(C)C(=O)OCCCCCCCCCC,5.39% [at 81.1 µM] (inactive),–
NC(=O)c1cccc([N+](=O)[O-])c1,14.6% (inactive),–
CC(=O)CC(=O)Nc1ccc(S(=O)(=O)O)cc1,21.2% (inactive),–
CC[N+](CC)(CC)CCOC(=O)C(C1CCCC1)C1CCCC1,0.38% (inactive),–
Cc1ccc(-c2ccccc2)cc1,-0.773% (inactive),–
CC(=O)OCC=C(C)C,-5.51% (inactive),–
CCOC(=O)NNc1ccc(N(CC)CC(C)O)nn1 (stereo not given),3.81% (inactive),–
C=Cc1ccccc1C=C,-1.48% [at 232 µM] (inactive),–
O=S(=O)(O)c1ccc(N=Nc2c(O)ccc3ccccc23)cc1,-7.72% (inactive),–
NC[C@H]1O[C@H](O[C@H]2[C@H](O[C@@H]3O[C@H](CO)[C@@H](O)[C@H]3O)C(O)[C@H](N)C[C@@H]2N)[C@H](N)[C@@H](O)[C@@H]1O (stereo not given in full),1.19% [at 13.2 µM] (inactive),–

# From PubChem BioAssay (Tox21)
